Results on 40 molecules are retold here after PubChem BioAssay (Tox21).

Inconclusive results are not listed. Where a call stands in place of a potency, no number is given. Activity calls are given as the source filed them. Calls come from the whole dose curve; as a rule, active = well fitted activation curve with a large enough effect in the repeat runs; inconclusive = weak or mixed curves; inactive = flat fitted curve, though single readings scatter.

This assay in a line: A CellTox Green Cytotoxicity Assay to monitor cytotoxicity in HEK293 cells - 32 hour (AID 1224881). Note: nearly all actives have a fitted effect of over 40% in size. Conditions: CellTox Green fluorescence; series mostly up to 76.8 µM. The source says: National Center for Advancing Translational Sciences [NCATS]
NIH Chemical Genomics Center [NCGC]
U.S. Environmental Protection Agency [EPA]
National Institutes of Environmental Health Sciences [NIEHS]
National Toxicology Program [NTP]
Cell-based models are critical for drug discovery. Determining the natural cytotoxic effects resulting from test compounds is an essential research activity. A CellTox Green Cytotoxicity Assay to monitor cytotoxicity in real time of continues cell culture during 40 hours of the compound treatment was used to screen Tox21 10K library compounds in Hek293 cells. CellTox Green Cytotoxicity Assay is a nonlytic, homogeneous, biofluorescent method to measure cytotoxicity in cell culture after experimental manipulation. The assay system uses a proprietary asymmetric cyanine dye that is excluded from viable cells but preferentially stains the dead cell's DNA. […] Viable cells produce no appreciable increases in fluorescence. Therefore, the fluorescence signal produced by the binding interaction with dead cell DNA is proportional to cytotoxicity.
The mixture of Hek293 cell suspension and reagents were dispensed at 600cells/6 ul/well in 1536-well tissue culture treated black solid bottom plates using a Multidrop dispenser. After the assay plates were incubated at a 37 C/5% CO2 incubator for 5 hours, 23 nL of compounds dissolved in DMSO, positive and negative controls was transferred to the assay plate by a pintool work station. The plates were incubated at 37 C for 40 hours. The fluorescence intensity were measured at 0h, 8h, 16h, 24h, 32h and 40h time points using ViewLux plate reader during compound treatment.
With `Oc1ccc2c(c1)OCO2`, the Potency entry is “inactive”.

With `CC(=O)CC(=O)c1ccccc1`, the Potency result is “inactive”.

Turning to `CCCCOC(=O)c1ccccc1C(=O)OCC(CC)CCCC` (stereo not given), the Potency entry is “inactive”.

For the molecule `O=C1[C@H](CC[C@H](O)c2ccc(F)cc2)[C@@H](c2ccc(O)cc2)N1c1ccc(F)cc1`, the Potency entry was “inactive”.

For the molecule `C=CCCCCCC`, the Potency result was “inactive”.

As for `NCc1ccccc1`, the Potency result was “inactive”.

Take `OCCC1CCCCN1` (stereo not given): the Potency entry was “inactive”.

As for `CN(C)C/C=C(/c1ccc(Br)cc1)c1cccnc1`, the Potency entry is “inactive”.

Regarding `Cc1ccc(C)o1`, the Potency result was “inactive”.

Take `CC[C@@H]1C[C@H](N(Cc2cc(C(F)(F)F)cc(C(F)(F)F)c2)C(C)=O)c2cc(C(F)(F)F)ccc2N1C(=O)OC(C)C`: the Potency result was “inactive”.

On to `Nc1nc(CC(=O)O)cs1`, for which the Potency result was “inactive”.

As for `C[Si](C)O[Si](C)(C)O[Si](C)(C)O[Si](C)C`, the Potency entry is “inactive”.

Consider `OC(CCN1CCCCC1)(c1ccccc1)C1CCCCC1` (stereo not given), for which the Potency result was “inactive”.

Consider `Nc1nc(N)c2nc(CNc3ccc(C(=O)N[C@@H](CCC(=O)O)C(=O)O)cc3)cnc2n1`, for which the Potency result is “inactive”.

Regarding `Cn1c(=O)c2c(ncn2CC(O)CO)n(C)c1=O` (stereo not given), the Potency entry was “inactive”.

On to `CC(=O)/C=C/C1C(C)=CCCC1(C)C` (stereo not given), for which the Potency entry was “inactive”.

In the case of `COc1ccccc1OC(=O)Oc1ccccc1OC`, the Potency result is “inactive”.

For `CC(C)=CCCC(C)CC=O` (stereo not given), the Potency entry was “inactive”.

In the case of `CCCCCCCCCC=O`, the Potency result was “inactive”.

As to `CN(C)CCCOc1nn(Cc2ccccc2)c2ccccc12`, the Potency entry was “inactive”.

Take `Cn1sccc1=O`: the Potency result is “inactive”.

In the case of `Cc1cc(NC(=O)C(=O)O)cc(C)c1Oc1ccc(O)c2c1CCC2`, the Potency entry is “inactive”.

In the case of `Oc1ccc(O)c2c(O)cccc12`, the Potency result was “inactive”.

For `C1=Cc2ccccc2C1`, the Potency entry was “inactive”.

Turning to `COC(=O)C(C)=O`, the Potency result was “inactive”.

Regarding `CC(C)CCCC(C)CCO` (stereo not given), the Potency result is “inactive”.

For `C=CC(=O)OCCOC(=O)CCC(=O)O`, the Potency result was “inactive”.

In the case of `CCCCCCCCCCCCC(=O)O`, the Potency result is “inactive”.

For the molecule `CN(C)CC/C=C1\c2ccccc2COc2ccccc21`, the Potency entry is “inactive”.

Turning to `O=C(Cl)c1ccc([N+](=O)[O-])cc1`, the Potency result is “inactive”.

Turning to `CN1CCN(C2=Nc3ccccc3Sc3ccc(Cl)cc32)CC1`, the Potency result is “inactive”.

For `C=Cc1c(C)c2cc3[nH]c(cc4nc(cc5nc(cc1[nH]2)C(C)=C5CCC(=O)O)C(CCC(=O)O)=C4C)c(C)c3C=C`, the Potency result is “inactive”.

As for `CC(=O)SCc1ccco1`, the Potency result was “inactive”.

Consider `CCN(CC)CCc1nc(-c2ccccc2)no1`, for which the Potency result is “inactive”.

Take `C=CC[N+]1([C@H]2C[C@H]3[C@@H]4CC[C@H]5C[C@H](OC(C)=O)[C@@H](N6CCCCC6)C[C@]5(C)[C@H]4CC[C@]3(C)[C@H]2OC(=O)CC)CCCCC1`: the Potency result was “inactive”.

In the case of `c1ccc(CNCc2ccccc2)cc1`, the Potency result was “inactive”.

For the molecule `O=C(O)/C=C/c1cnc[nH]1`, the Potency result is “inactive”.

As to `CC(C)(C)C(=O)OCOP(=O)(COCCn1cnc2c(N)ncnc21)OCOC(=O)C(C)(C)C`, the Potency entry is “inactive”.

As for `CCN(CC)CCNC(C(=O)OCCC(C)C)c1ccccc1` (stereo not given), the Potency entry was “inactive”.

For the molecule `O=C(O)C(c1ccc(Cl)cc1)c1ccc(Cl)cc1`, the Potency entry is “inactive”.
